uPA generation: qHTS for Inhibitors of Cell Surface uPA Generation. cell surface uPA generation assay, qHTS. Potency, µM (series often up to 38.3 µM), hits mostly inhibitors. 330,000 tested, 0.31% active; active means well fitted inhibition curve with a large enough effect; inconclusive means small, poorly fitted or top-dose-only effect; inactive means no such curve, though single readings can be large or run the other way; tested in mouse RAW 264.7 cells; further: nearly all actives have a fitted effect of over 55% in size
VP16 counter: VP16 counterscreen qHTS for inhibitors of ROR gamma transcriptional activity. Drosophila S2 Gal4-VP16 UAS-luciferase, luminescence, 20 h. Potency, µM (series often up to 53.6 µM), usual class: inhibitors. 310,000 tested, 3.5% active. AID 2546, 2010;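 further: Gal4-VP16 expression switched on by copper sulfate through the metallothionein promoter; nearly all actives have a fitted effect of over 50% in size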
Mito fusion yeast: qHTS Assay for Small Molecule Inhibitors of Mitochondrial Division or Activators of Mitochondrial Fusion | S. cerevisiae fusion-defective mutant growth rescue, CellTiterGlo 48 h | Potency, µM (titrated, usually from 46.1 µM), most hits filed as activators | 320,000 tested, 0.23% active | AID 485298, 2010; further: nearly all actives have a fitted effect of over 45% in size
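Compounds are tested for their ability to restore growth of mitochondrial fusion-defective yeast strains at non-permissive 37C in YPEG medium over 48 hours. Viability is quantified by luciferase luminescence.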
Chronic BCR inh: qHTS Assay to Find Inhibitors of Chronic Active B-Cell Receptor Signaling | ABC-DLBCL IkBa-CBG/CBR reporter, luminescence ratio, 4 h | Potency, µM (doses to about 46.1 µM), actives largely listed as inhibitors | 340,000 tested, 0.05% active | AID 493014, 2011; active means well fitted inhibition curve with a large enough effect in the signal ratio, with a control signal flat, not every such curve was filed as active; inconclusive means small, poorly fitted or top-dose-only effect, or effect the other way, or a change in a side signal; the % refers to the signal ratio
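Compounds up to 46 uM were incubated four hours with TMD8 cells whose green CBG68 luciferase is fused to IkappaBalpha; red CBR luminescence normalised the signal, and concentration-effect curves were fitted to fusion, red and ratio data.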
RORg inh: qHTS for inhibitors of ROR gamma transcriptional activity | Nuclear receptor ROR-gamma (Mus musculus), P51450 | Drosophila S2 Gal4-RORgamma UAS-luciferase reporter, 20 h | Potency, µM (doses to about 53.6 µM), usual class: inhibitors | 310,000 tested, 5.4% active | AID 2551, 2010; further: nearly all actives have a fitted effect of over 60% in size
Target sequence (P51450 whole entry, looked up, the tested form may be a part): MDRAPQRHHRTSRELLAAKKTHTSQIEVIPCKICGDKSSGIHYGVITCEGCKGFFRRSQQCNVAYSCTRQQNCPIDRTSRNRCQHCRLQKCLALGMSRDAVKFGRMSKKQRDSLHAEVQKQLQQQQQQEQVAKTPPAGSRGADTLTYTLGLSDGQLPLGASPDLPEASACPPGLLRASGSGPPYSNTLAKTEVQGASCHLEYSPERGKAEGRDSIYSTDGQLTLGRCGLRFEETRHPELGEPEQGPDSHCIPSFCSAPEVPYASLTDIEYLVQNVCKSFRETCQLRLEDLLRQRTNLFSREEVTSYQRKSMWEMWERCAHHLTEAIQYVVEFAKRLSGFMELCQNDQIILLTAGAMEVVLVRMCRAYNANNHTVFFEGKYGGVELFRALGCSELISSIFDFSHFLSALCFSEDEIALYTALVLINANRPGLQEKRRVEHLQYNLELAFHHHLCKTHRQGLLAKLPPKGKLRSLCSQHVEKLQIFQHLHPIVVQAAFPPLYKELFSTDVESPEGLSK
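Drosophila S2 cells stably expressing Gal4-DBD/mouse RORγ fusion under metallothionein promoter plus UAS-luciferase; compound 1 h, then 700 uM CuSO4 induction for 20 h at ambient temperature; inhibition read as reduced luminescence.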
Integrin act MD: qHTS for Activators of Integrin-Mediated Alleviation for Muscular Dystrophy; alpha7betagal myoblasts, beta-gal FDG fluorescence, 48 h; Potency, µM (top dose mostly 38.3 µM), most hits filed as activators; 350,000 tested, 0.064% active; AID 624291, 2012; further: nearly all actives have a fitted effect of over 60% in size
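alpha7betagal+/- myoblasts (passage 13, 250/well) treated 48 h at 37C with compounds at 1:260 dilution of DMSO stock. Lysed, then beta-galactosidase activity read as FDG fluorescence (ex 480/em 540) after 30 min, with pre-read for autofluorescence.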
Each line names hits and unclear results; the compound was inactive in the other large screens; ! = not confirmed by another sample. This is a sample that favours compounds with a hit; in the whole collection about 5.5% have one here. Unless noted, the call rests on the fitted dose curve; in most records, active means well fitted curve in the direction sought with a large enough effect; inconclusive means small, poorly fitted or top-dose-only effect, or another doubt; inactive means no such curve, though single readings can be large; an effect the other way counts as inactive or inconclusive.

O=C(NCC(=O)N1CCCC(C(F)(F)F)C1)c1ccc2ccccc2c1 (stereo not given)	none (no result: VP16 counter, RORg inh)
CS(=O)c1nc(-c2ccc(Br)cc2)cc(-c2ccccc2)c1C#N (stereo not given)	uPA generation inconclusive, VP16 counter 14µM, Mito fusion yeast inconclusive, Chronic BCR inh inconclusive, RORg inh 7.9µM
CN(C(=S)NC1CCCCC1)C1(c2ccccc2Cl)CCCCC1=O (stereo not given)	VP16 counter inconclusive, Mito fusion yeast 20µM, Chronic BCR inh inconclusive, RORg inh 13µM
C=CCc1cccc(/C=N/NC(=O)C(C)Nc2ccc(C)cc2)c1O (stereo not given)	VP16 counter 2.8µM, RORg inh 0.56µM
CCn1c(-c2cc(-c3ccccc3)sc2N)n[nH]c1=S	VP16 counter 12.6µM, Chronic BCR inh inconclusive, RORg inh 3.98µM
Cc1cc([N+](=O)[O-])nn1CC(=O)c1ccccc1	uPA generation inconclusive, RORg inh inconclusive
CCc1ccc(/C=N/NC(=O)c2c[nH]c3ccccc23)s1	Chronic BCR inh inconclusive, RORg inh 11µM
Cc1ccn2c(-c3csc(NCc4ccco4)n3)c(C)nc2c1	VP16 counter inconclusive, RORg inh 12.6µM
Cc1cccn2c(=O)cc(CSc3nnc(NC(=O)COc4ccccc4)s3)nc12	none (no result: uPA generation, VP16 counter, RORg inh, Integrin act MD)
CCc1c(-c2ccccc2)nc2ccccc2c1C(=O)NCc1ccc(C)cc1	none (no result: uPA generation, VP16 counter, Mito fusion yeast, RORg inh, Integrin act MD)
CC(=O)c1ccc(NC(=S)N2CCCC(C(F)(F)F)C2)cc1 (stereo not given)	none
O=C(c1ccncc1)N1N=C(c2ccc(Br)cc2)CC1c1ccccc1O (stereo not given)	Mito fusion yeast inconclusive, Chronic BCR inh inconclusive
COC(=O)N[C@@H](CCc1ccccc1)[C@]1(C(C)=O)CCCC1=O	RORg inh inconclusive (no result: uPA generation, Mito fusion yeast, Chronic BCR inh, Integrin act MD)
CCCCNC(=S)NNC(=O)c1csc(C(C)C)c1	VP16 counter inconclusive, RORg inh 7.9µM (no result: uPA generation)
COc1cccc(CN2C(=O)NC3(CCCCCC3)C2=O)c1	none
O=C(N/N=C/c1cccc([N+](=O)[O-])c1)c1ccccc1-n1cccc1	VP16 counter inconclusive
CCOc1ccc(NC(=S)N(CCN2CCOCC2)Cc2ccc3c(c2)CCCN3CC)cc1	VP16 counter inconclusive, RORg inh 6.3µM
COc1cccc(-c2nn(-c3ccccc3)cc2CN(C)Cc2ccon2)c1	Chronic BCR inh inconclusive
C/C(CCc1ccc2c(c1)OCO2)=N\N=C1\NC(=O)CC(C(=O)Nc2ccccc2F)S1 (stereo not given)	VP16 counter inconclusive, RORg inh 11µM
COc1ccc2nc(-c3ccc(N)cc3)[nH]c2c1	VP16 counter 10µM, Chronic BCR inh inconclusive, RORg inh 7.94µM
COc1ccc(NC(=O)c2nc[nH]c2C(=O)N[C@@H](C)C(=O)OC(C)(C)C)cc1	VP16 counter inconclusive, RORg inh 11.2µM
Cc1cccc(NC(=S)N/N=C/c2ccc([N+](=O)[O-])s2)c1	VP16 counter 3.16µM, Chronic BCR inh inconclusive, RORg inh 1.26µM
S=C1NC2(CCCCCC2)N=C1c1ccccc1	VP16 counter inconclusive, RORg inh 2µM
CC(/C=N/NC(=O)c1nn(C)c(C)c1Br)=C\c1ccccc1	VP16 counter inconclusive, Chronic BCR inh inconclusive, RORg inh 0.16µM
COc1ccc(-c2cc(C(=O)N/N=C/c3sccc3C)c3ccccc3n2)c(OC)c1	VP16 counter inconclusive, RORg inh 4.5µM
O=C(N/N=C/c1ccc([N+](=O)[O-])s1)c1ccncc1	VP16 counter 4.47µM, RORg inh 4.47µM
O=C1C=CC(=O)N1c1ccc(OC(F)F)cc1	VP16 counter 4.5µM, Chronic BCR inh inconclusive, RORg inh 6.3µM
O=C(NNC(=S)NCc1ccco1)c1ccc(Cl)s1	Chronic BCR inh inconclusive, RORg inh 1.78µM
Cc1ccc(S(=O)(=O)N(C(=O)c2ccncc2)c2ccc(OC(=O)c3ccncc3)c3ccccc23)cc1	VP16 counter inconclusive, Chronic BCR inh inconclusive, RORg inh 12.6µM
Cc1csc(C(C#N)C(=O)c2cc3ccccc3o2)n1 (stereo not given)	uPA generation inconclusive, Chronic BCR inh inconclusive, RORg inh 10µM
Cc1cccc(C)c1NC(=S)NC(=O)CCc1ccccc1	VP16 counter 10µM, Chronic BCR inh inconclusive, RORg inh 2.8µM
COC(=O)C1=CN(c2ccc(F)cc2)C=C(C(=O)OC)C1c1cccc([N+](=O)[O-])c1	Chronic BCR inh inconclusive
C=C1C2CC[C@@]3(C)C(c4ccoc4)OC(=O)C[C@@]13OC1CC(=O)C(C)(C)C(C(O)C(=O)OC)[C@]12C (stereo not given in full)	none (no result: uPA generation, Mito fusion yeast, Chronic BCR inh, Integrin act MD)
CCCCCCC#Cc1cncc(C(=O)NNC(=O)Nc2cc(Cl)cc(Cl)c2)c1	none
O=C(NC(=S)N1CCCC(C(F)(F)F)C1)c1ccc(F)cc1 (stereo not given)	VP16 counter 0.71µM, Chronic BCR inh inconclusive, RORg inh 0.56µM
O=C(O)COc1ccc(F)cc1Br	none
CSc1cccc(NC(=S)NC(=O)CCc2ccccc2)c1	VP16 counter 8.9µM, Chronic BCR inh inconclusive, RORg inh 3.2µM
CCOC(=O)c1cccc(NC(=O)c2cc(C)nn2-c2ccccc2)c1	none
S=C(NCCc1ccccc1)NCc1cccc(Cl)c1	Chronic BCR inh inconclusive
CC[C@H](C)[C@@H](NC(=O)O[C@@H]1C(=O)c2ccc(OC)cc2O[C@H]1c1ccc2c(c1)OCO2)C(=O)OC	none (no result: uPA generation, Mito fusion yeast, Chronic BCR inh, Integrin act MD)
CC(C)Cc1ccc(CC(=O)O)cc1	none (no result: uPA generation, Mito fusion yeast, Chronic BCR inh, Integrin act MD)
CC(C)Nc1nc(NC(C)C)nc(N(C)N)n1	Chronic BCR inh inconclusive
N#Cc1ccccc1S(=O)(=O)N1CCN(S(=O)(=O)c2ccc(Br)c(C(=O)O)c2)CC1	Integrin act MD inconclusive
CCOC(=O)c1sc2nc(-c3ccccc3)ccc2c1N	VP16 counter inconclusive, Chronic BCR inh inconclusive, RORg inh 2.5µM
Fc1cccc2sc(Nc3nnc(-c4ccccc4)o3)nc12	VP16 counter 2.5µM, Chronic BCR inh inconclusive, RORg inh 1.8µM
COc1cc(OC)c(OC)cc1/C=N/Nc1nc2ccccc2[nH]1	none
O=C(CCCN1C(=O)/C(=C\c2cccs2)SC1=S)NNC(=O)c1cccnc1	VP16 counter inconclusive, Chronic BCR inh inconclusive, RORg inh 5.62µM
Cc1c(Cl)cccc1NC(=S)NCCc1ccc(C(F)(F)F)cc1	VP16 counter inconclusive, RORg inh 2.5µM, Integrin act MD inconclusive
CCc1cc(-c2n[nH]c(C)c2-c2nc(C)cs2)c(O)cc1OC	VP16 counter inconclusive, Mito fusion yeast inconclusive, RORg inh 13µM
COc1ccc(/C=N/NC(=O)c2cccc([N+](=O)[O-])c2)cc1OC	none
COc1cnc(-c2ccccn2)nc1Oc1cccc(C(F)(F)F)c1	VP16 counter 11µM, RORg inh 6.3µM (no result: uPA generation, Integrin act MD)
CCCc1cc(C(=O)N/N=C/c2ccc(CC)s2)c2ccccc2n1	VP16 counter 6.3µM, Chronic BCR inh inconclusive, RORg inh 2.8µM
Cc1cc(C(=O)N/N=C/c2ccc(-c3cccc([N+](=O)[O-])c3)o2)n[nH]1	none
CCNC(=S)N/N=C/c1ccco1	VP16 counter 3.2µM, RORg inh 2.2µM

High-throughput results: PubChem BioAssay, National Center for Advancing Translational Sciences (NCATS)
